Source: ChEMBL document CHEMBL4888484, “Replenishing the malaria drug discovery pipeline: Screening and hit evaluation of the MMV Hit Generation Library 1 (HGL1) against asexual blood stage Plasmodium falciparum ,using a nano luciferase reporter read-out” (2022)
About 410 (8.5%) of roughly 4,800 compounds showed an effect of 50% or more. This excerpt belongs to a sample that is enriched for strong results.

tested on: Plasmodium falciparum; assay: Confirmatory screen in NF54 pLDH assay, in single point, at 2uM, 72h; assay type: functional, Erythrocyte; conditions: timepoint 72 hour

SMILES	% Inhibition [%]
O=C1NS(=O)(=O)c2cc(N3CCN(Cc4ccccc4)CC3)ccc21	8
Fc1ccc(-c2cc3c(N4CCCCC4)nccn3n2)cc1	12
Cn1c(=O)c2c(nc3nc(N4CCOCC4)n(CC(=O)c4ccc(Cl)cc4)n32)n(C)c1=O	0
Cc1cc(C)nc(N[C@H](c2ccc(F)cc2)c2cc(C)sc2NC(=O)c2ccccc2)n1	6
CC(C)C[C@@H]1N[C@H](C(=O)NCCN(C)C)Cc2c[nH]c3cccc1c23	-19
COc1ccc2nc(O)c(C(=O)Nc3ccc4c(c3F)CCNC4)cc2c1	101
COc1ccc(Nc2nc(C(C(F)(F)F)(C(F)(F)F)C(F)(F)F)nc(C(C(F)(F)F)(C(F)(F)F)C(F)(F)F)n2)cc1	11
Cc1cccc(NC(=O)Cn2ccc(C(=O)Nc3cccc(C)c3C)n2)c1C	-11
Cc1onc(C(=O)NCc2cnn(C)c2C)c1COc1cccc(C(F)(F)F)c1	-4
Cc1cc(C(=O)N[C@@H](C)C(=O)N2CCCCC2)c2nc3n(c2n1)CCCCC3	8
O=C(CNC(=O)COc1ccccc1)NCC1(O)CCCCCC1	6
O[C@H]1CNCC[C@@H]1Nc1cc(-c2ccccc2)nc2ccccc12	76
COc1cc(CNCCN2CCOCC2)ccc1OCc1ccc(C)cc1	10
CON(C)C[C@H](O)Cn1cc(Nc2ncnc3cc(F)ccc23)cn1	5
COc1ccc(-c2cnn3c(-c4ccccn4)ccnc23)cc1OC	4
Cc1nn(Cn2nc(-c3ccc(F)cc3)c(Br)c2-c2ccc(F)cc2)c(C)c1Cl	6
COc1ccc(NC(=O)CN2N=C(C(=O)Nc3ccccc3)CCC2=O)cc1	-2
COc1ccccc1N(CC(=O)NCCN1CCOCC1)S(=O)(=O)c1ccc(C)cc1	7
COCc1cc2nn(CC(=O)Nc3ccc(F)cc3)c(=O)n2c(-c2ccccc2)n1	-27
CC[n+]1c(/C=C/N(C)c2ccccc2)oc2ccc(-c3ccccc3)cc21	91
CCOc1cccc2c1OC1(C)C(C(=O)Nc3ccc(C)cc3C)C2NC(=O)N1c1ccccc1 (stereo not given)	-7
O=C(C1CN(c2ncc(C(F)(F)F)cc2Cl)C1)N1CCCC1	11
CCOC(=O)C(C)NC(=O)C(C)NC(=O)c1ccc(F)c(C#N)c1 (stereo not given)	7
COc1ccc(-c2cc(C(=O)N[C@H]3CCN(c4ccc(=O)n(C)n4)C3)c(C)n2C)cc1	41
Cc1ccc(NC(=O)Nc2cc(C)ccc2N2CCCN(Cc3ccc(F)cc3)C2=O)cc1	30

SMILES	% Inhibition [%]
O=C(NCc1ccc2c(c1)OCO2)C(F)(F)C(F)(F)C(F)(F)C(F)(F)C(=O)NCc1ccc2c(c1)OCO2	-19
c1ccc(N2CCN(C3CCN(Cc4ccncc4)CC3)CC2)cc1	-2
Cc1cccc(C)c1OCC(=O)Nc1ccc(-c2nc3cc4ccccc4cc3[nH]2)cc1	18
O=C(Nc1[nH]c(=O)ncc1F)c1cc(F)c(F)cc1Br	86
CC(C)(C)c1noc(OCc2cccc(C#N)c2)n1	14
COc1ccccc1CN1COc2cc3c(cc2C1)OCO3	52
Cc1cccc(CN2CCC[C@H](C(=O)c3ccc4c5c(cccc35)CC4)C2)n1	67
COc1ccc(C(=O)C[n+]2cc(-c3ccc(OC)cc3)n3c2CCCC3)cc1	65
CN1CCN(c2c(F)cc3c(=O)c(C(=O)O)cn(-c4ccc(OC5CC6CCC5(C)C6(C)C)c(F)c4)c3c2F)CC1 (stereo not given)	-4
CC(C)C(=O)N1CC[C@H](CC(=O)NCc2ccncc2)C1	5
CCc1nc2c(C(=O)N3CCOc4c(C)cc(C)cc43)ccnc2[nH]1	60
Cc1cccc(NC(=O)CCC(=O)OCC(F)(F)F)c1C	-1
CN1CCN(C(=O)CNC(=O)c2cccc(Cl)c2)CC1	8
COc1ccc2oc(-c3ccc(CNC(=O)c4cccnc4)cc3)nc2c1	6
CN(CCCNC(=O)C(=O)Nc1ccn(C)n1)c1cccc(F)c1	10
COc1ccc([C@@H]2C(C#N)(C#N)C23C(=O)CC(C)(C)CC3=O)cc1	-12
O=C(C[C@H]1CCOC1)Nc1cc2ccc(Br)cn2n1	11
O=C(N[C@@H](Cn1nccn1)c1ccccc1)c1cc(Br)ccc1Cl	75
COc1cccc(-c2cc3c(N4CCC(C(=O)NC[C@H]5CCCO5)CC4)nccn3n2)c1	5
CCOc1ccc(-[n+]2cc(-c3ccccc3)n3c2CCC3)cc1	70
Cc1cc(CN(C)c2cc(C3CC3)nc(N(C)Cc3cc(C)on3)n2)no1	-11
COCCN(CC(N)=O)CC(=O)NCc1ccccc1F	9
CCn1ccc([C@H](C)NC(=O)c2cc(-c3ccc(OC)cc3)nc3c2c(C)nn3C)n1	12
COc1cccc(Oc2nc(N3CCN(C)CC3)nc3c2CN(C(=O)Nc2ccccc2)CC3)c1	10
CC(=O)NC1CN(C(=O)Nc2ccc(C(C)C)c(F)c2)C1	-11

SMILES	% Inhibition [%]
O=C(CC1CCOCC1)NCc1ccccn1	-24
CNC(=O)c1cc(Br)cnc1NC	10
Cc1cccc(-n2c(=O)[nH]c3nc(NCCN(C)C)ncc3c2=O)c1C	8
CN(Cc1cnn(-c2ccccc2)n1)c1ncnc2[nH]ncc12	10
CCN1c2cc(C(=O)N3CCCCC3)ccc2C(=O)N2CCCCC[C@H]21	6
CCOc1ccc(NC(=O)c2cn3nc(-c4ccc(OCC)cc4)cc3nc2C2CCN(C(=O)OC(C)(C)C)CC2)cc1	16
Cc1c(F)cccc1NC(=O)N1CCN(C2=CC3=N[C@@H](C)CN3C=N2)CC1	54
CCOc1ccc2sc(NC(=O)Cn3cnc4nc(N5CCCCC5)sc4c3=O)nc2c1	-1
Cc1oc(-c2ccc(C(=O)Nc3cccc(Cl)c3C)cc2)nc1COc1ccccc1	9
CC[n+]1ccc(-c2ncc(-c3ccc(C(C)(C)C)cc3)o2)cc1	55
Cc1cc2c(cc1C)N(CC(=O)Nc1ccc(C(F)(F)F)cc1)C(=O)CC(c1cccs1)=N2	-23
CC1(C)CCCc2sc(NC(=O)N[C@H]3CCOC4(CCC4)C3)nc21	1
CCn1ncc2ccc(N[C@@H](C)C3(O)CCOCC3)cc21	12
Fc1cnc(OC2Cc3ccccc3C2)nc1	57
c1ccc(N2CCN(CCN[C@H]3CCc4cc5c(cc43)CCC5)CC2)cc1	9
Cc1ccc2nc(C3CC3)cc(C(=O)N3C[C@@H](O)C[C@H]3CO)c2c1	-1
CCc1c(-c2nc(CCN(C)C(=O)c3ccoc3)no2)[nH]c2ccc(C)cc12	-19
O=C(Nc1nc(CCc2c[nH]c3ccccc23)n[nH]1)c1cccnc1	12
O=S(=O)(c1ccccc1)N1CCN(S(=O)(=O)c2ccc(Cl)cc2)C1	11
O=C(Nc1ccc2c(c1)CNCC2)C1CC1c1ccc(F)c(F)c1 (stereo not given)	15
O=C(Cn1c(=O)n(Cc2ccco2)c(=O)c2ccccc21)NC1CCCCC1	10
O=C1c2cc3ccccc3n2C[C@](C(=O)NC2CCCCCCC2)(c2ccccc2)N1Cc1cccc(Cl)c1	-5
CC(C)(C)n1nc2nc(NCCN3CCCCC3)nc(-c3ccc(F)c(Cl)c3)c2c1N	76
CN(C)c1cc(C(=O)N2CCOC3CCCCC32)ccn1 (stereo not given)	3
Nc1nc(-c2ccccc2)c2cc3c(nn12)C[C@H](c1ccc(F)cc1)CC3=O	-6

SMILES	% Inhibition [%]
COc1cc2c(cc1-c1cccnc1)CCC(=O)N2C	-22
Cc1ccc(S(=O)(=O)Nc2c(S(=O)(=O)c3ccc(C)cc3)c3nc4ccccc4nc3n2C[C@H]2CCCO2)cc1	8
O=C(Cc1ccccc1)Nc1c2c(nc3c1CCC3)CCCC2	8
Fc1cc(Cl)cnc1N1CCC2(CCOCC2)C1	12
CC(=O)N1CCn2c(nnc2[C@@H]2CCCN2S(=O)(=O)c2cc(F)ccc2F)C1	3
CCN(CC)c1ccc(C(=O)Nc2ccc3nc(N4CCCC4)cc(C)c3c2)cc1	93
COc1ccc(-c2nccn3cc(C(=O)NCCN(C)C4CCCCC4)nc23)cc1	5
COc1cccc(NC(=O)Cn2c(C)ccc(NS(=O)(=O)c3ccc(C)cc3)c2=O)c1	59
CC(C)(C)c1ccc(C(=O)N[C@H]2CCCC[C@@H]2NC(=O)c2ccc(C(C)(C)C)cc2)cc1	2
COC(=O)c1cc(NC(=O)N2CCO[C@H](C(=O)OC)C2)c(F)cc1F	6
Cc1c(NC(=O)C(F)(F)[C@@]2(F)OC(F)(F)C(F)(F)C2(F)F)c(=O)n(-c2ccccc2)n1C	-16
CNc1nc(C)cc(C(=O)Nc2ccc(Cl)cc2NC(C)=O)n1	5
COc1c[nH]c(C(=O)NC2CCN(Cc3ccccc3)CC2)cc1=O	1
COc1cc(C)c2[nH]c3c(c(=O)c2c1)CN(CC(=O)Nc1ccc(C)c(F)c1)CC3	8
O=C(Nc1ccc(Cl)c(Cl)c1)Nc1ccc(Cl)cc1NC(=O)Nc1ccc(Cl)c(Cl)c1	65
Cc1ccccc1CN(Cc1ccccn1)Cc1ccnn1C	-5
CC(C)c1ccc(NC(=O)CCC(=O)N2CCc3ccccc3C2)cc1	9
C[C@@H]1CN(C(=O)NCCc2ccc(C(F)(F)F)cn2)C[C@H](C)O1	6
Cc1nn(-c2ncccn2)c2c1[C@@H](c1ccccc1)CC(=O)N2	-15
Cc1ccc(NCc2ccc(OCc3cccc4ccccc34)c(Br)c2)cc1	11
O=S(=O)(c1ccccc1C(F)(F)F)N1CC[C@]2(CCN(c3cccnc3)C2)C1	10
Cc1c(Br)c(C)n(NC(=O)c2cnn(Cc3ccccc3)c2)c(=O)c1C#N	-15
NC(=NCCOc1ccc(Br)cc1)N1CCOCC1	8
Cc1cc(NCc2noc(-c3ccsc3)n2)ccc1C(N)=O	5
O=C(NCC(N1CCOCC1)C(F)(F)F)C1CC12CCOC2 (stereo not given)	14
